# Measurements from PMC11006913.
# Changes are numbered by the printed parent chain.
# What was measured:
# Experiment in all cases: PBM; 200 nM protein, PBS
# Settings in all cases: dsDNA, one strand shown
# CRX [1] = molecular target: CRX (Homo sapiens, UniProt O43186 26-111)
# CRX [2] = molecular target: CRX (Homo sapiens, UniProt O43186 26-111, E42D)
# CRX [3] = molecular target: CRX (Homo sapiens, UniProt O43186 26-111, R41L)
# PRRX1 = PRRX1 (Homo sapiens, UniProt P54821 80-166, F113S)
# VAX1 [4] = molecular target: VAX1 (Homo sapiens, UniProt Q5SQQ9 86-172)
# VAX1 [5] = molecular target: VAX1 (Homo sapiens, UniProt Q5SQQ9 86-172, T142I)
# HESX1 [6] = molecular target: HESX1 (Homo sapiens, UniProt Q9UBX0 95-180, R109Q)
# HESX1 [7] = molecular target: HESX1 (Homo sapiens, UniProt Q9UBX0 95-180, P111T)
# HOXB9 = HOXB9 (Homo sapiens, UniProt P17482 171-250, T197M)
# ALX4 [8] = molecular target: ALX4 (Homo sapiens, UniProt Q9H161 200-286)
# PAX4 [9] = molecular target: T1, PAX4 (Homo sapiens, UniProt O43316 9-242, R200K)
# T1 sequence: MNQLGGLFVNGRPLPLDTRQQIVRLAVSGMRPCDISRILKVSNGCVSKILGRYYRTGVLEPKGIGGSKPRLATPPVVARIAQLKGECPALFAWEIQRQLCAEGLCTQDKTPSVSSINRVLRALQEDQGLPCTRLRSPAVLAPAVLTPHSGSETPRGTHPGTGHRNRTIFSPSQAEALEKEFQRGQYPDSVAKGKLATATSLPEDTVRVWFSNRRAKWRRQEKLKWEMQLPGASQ
# ALX4 [10] = molecular target: ALX4 (Homo sapiens, UniProt Q9H161 200-286, Q225E)
# MSX2 [11] = molecular target: MSX2 (Homo sapiens, UniProt P35548 130-214, R199I)
# PAX4 [12] = molecular target: T2, PAX4 (Homo sapiens, UniProt O43316 9-242, R200Q)
# T2 sequence: T1 sequence with K192Q
# PAX4 [13] = molecular target: T3, PAX4 (Homo sapiens, UniProt O43316 9-242, F177V)
# T3 sequence: T1 sequence with F169V, K192R
# MSX2 [14] = molecular target: MSX2 (Homo sapiens, UniProt P35548 130-214)
# ALX3 = ALX3 (Homo sapiens, UniProt O95076 139-225)
# PAX4 [15] = molecular target: T4, PAX4 (Homo sapiens, UniProt O43316 9-242, F177Y)
# T4 sequence: T1 sequence with F169Y, K192R
# MSX2 [16] = molecular target: MSX2 (Homo sapiens, UniProt P35548 130-214, F161Y)
# PAX4 [17] = molecular target: T5, PAX4 (Homo sapiens, UniProt O43316 9-242, R227W)
# T5 sequence: T1 sequence with K192R, R219W
# Sequence of MSX2 (Homo sapiens, UniProt P35548 130-214) (P35548 130-214): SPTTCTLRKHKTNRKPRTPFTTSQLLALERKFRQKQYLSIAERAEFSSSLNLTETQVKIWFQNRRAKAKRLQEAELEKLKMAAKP
# Sequence of CRX (Homo sapiens, UniProt O43186 26-111, E42D) (O43186 26-111 E42D): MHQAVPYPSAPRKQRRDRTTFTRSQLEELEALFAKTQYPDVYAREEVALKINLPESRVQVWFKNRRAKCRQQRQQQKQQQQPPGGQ
# Sequence of CRX (Homo sapiens, UniProt O43186 26-111) (O43186 26-111): as the sequence (O43186 26-111 E42D) above, with D17E counted along it
# Sequence of PRRX1 (P54821 80-166 F113S): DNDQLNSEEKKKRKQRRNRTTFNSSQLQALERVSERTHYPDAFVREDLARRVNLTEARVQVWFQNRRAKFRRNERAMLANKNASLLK
# Sequence of CRX (Homo sapiens, UniProt O43186 26-111, R41L) (O43186 26-111 R41L): as the sequence (O43186 26-111 E42D) above, with R16L, D17E counted along it
# Sequence of HESX1 (Homo sapiens, UniProt Q9UBX0 95-180, R109Q) (Q9UBX0 95-180 R109Q): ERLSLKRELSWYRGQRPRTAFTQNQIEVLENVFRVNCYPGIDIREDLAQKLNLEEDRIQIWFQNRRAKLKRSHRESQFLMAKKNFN
# Sequence of VAX1 (Homo sapiens, UniProt Q5SQQ9 86-172, T142I) (Q5SQQ9 86-172 T142I): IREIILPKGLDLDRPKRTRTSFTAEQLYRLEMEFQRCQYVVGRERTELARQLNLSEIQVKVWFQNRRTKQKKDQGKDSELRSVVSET
# Sequence of ALX3 (O95076 139-225): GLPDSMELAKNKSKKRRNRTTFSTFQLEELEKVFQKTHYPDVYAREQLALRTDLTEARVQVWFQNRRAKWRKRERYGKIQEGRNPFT
# Sequence of VAX1 (Homo sapiens, UniProt Q5SQQ9 86-172) (Q5SQQ9 86-172): as the sequence (Q5SQQ9 86-172 T142I) above, with I57T counted along it
# Sequence of HOXB9 (P17482 171-250 T197M): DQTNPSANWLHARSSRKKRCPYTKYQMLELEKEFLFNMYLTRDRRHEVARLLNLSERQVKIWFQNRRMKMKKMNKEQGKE
# Sequence of MSX2 (Homo sapiens, UniProt P35548 130-214, R199I) (P35548 130-214 R199I): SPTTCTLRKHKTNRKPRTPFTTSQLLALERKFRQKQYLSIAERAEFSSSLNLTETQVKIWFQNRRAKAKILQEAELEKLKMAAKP
# Sequence of ALX4 (Homo sapiens, UniProt Q9H161 200-286) (Q9H161 200-286): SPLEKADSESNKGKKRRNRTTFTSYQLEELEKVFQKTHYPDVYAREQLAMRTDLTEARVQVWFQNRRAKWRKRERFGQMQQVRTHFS
# Sequence of MSX2 (Homo sapiens, UniProt P35548 130-214, F161Y) (P35548 130-214 F161Y): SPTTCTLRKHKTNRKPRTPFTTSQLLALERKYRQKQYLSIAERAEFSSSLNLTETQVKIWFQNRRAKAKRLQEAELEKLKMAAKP
# Sequence of HESX1 (Homo sapiens, UniProt Q9UBX0 95-180, P111T) (Q9UBX0 95-180 P111T): as the sequence (Q9UBX0 95-180 R109Q) above, with Q15R, P17T counted along it
# Sequence of ALX4 (Homo sapiens, UniProt Q9H161 200-286, Q225E) (Q9H161 200-286 Q225E): as the sequence (Q9H161 200-286) above, with Q26E counted along it
sequence,measurement,setting,value
CGGTCCAA,binding signal,CRX [1],"8.48 upbm affinity estimate (log intensity, higher = more binding, comparable within an allelic series)"
same,binding signal,CRX [2],"8.43 upbm affinity estimate (log intensity, higher = more binding, comparable within an allelic series)"
same,binding signal,CRX [3],"8.25 upbm affinity estimate (log intensity, higher = more binding, comparable within an allelic series)"
ACGCGCAG,binding signal,PRRX1,"9.07 upbm affinity estimate (log intensity, higher = more binding, comparable within an allelic series)"
CGAACGCC,binding signal,CRX [1],"7.92 upbm affinity estimate (log intensity, higher = more binding, comparable within an allelic series)"
same,binding signal,CRX [2],"8.15 upbm affinity estimate (log intensity, higher = more binding, comparable within an allelic series)"
same,binding signal,CRX [3],"8.11 upbm affinity estimate (log intensity, higher = more binding, comparable within an allelic series)"
ACGGCGGC,binding signal,VAX1 [4],"7.01 upbm affinity estimate (log intensity, higher = more binding, comparable within an allelic series)"
same,binding signal,VAX1 [5],"7.25 upbm affinity estimate (log intensity, higher = more binding, comparable within an allelic series)"
CCAGCGCG,binding signal,HESX1 [6],"6.45 upbm affinity estimate (log intensity, higher = more binding, comparable within an allelic series)"
same,binding signal,HESX1 [7],"6.49 upbm affinity estimate (log intensity, higher = more binding, comparable within an allelic series)"
CGCCCGAG,binding signal,HOXB9,"8.29 upbm affinity estimate (log intensity, higher = more binding, comparable within an allelic series)"
CGGGCTCC,binding signal,HOXB9,"8.02 upbm affinity estimate (log intensity, higher = more binding, comparable within an allelic series)"
same,binding signal,ALX4 [8],"7.48 upbm affinity estimate (log intensity, higher = more binding, comparable within an allelic series)"
same,binding signal,PAX4 [9],"8.72 upbm affinity estimate (log intensity, higher = more binding, comparable within an allelic series)"
same,binding signal,PRRX1,"8.95 upbm affinity estimate (log intensity, higher = more binding, comparable within an allelic series)"
same,binding signal,ALX4 [10],"7.51 upbm affinity estimate (log intensity, higher = more binding, comparable within an allelic series)"
same,binding signal,MSX2 [11],"9.06 upbm affinity estimate (log intensity, higher = more binding, comparable within an allelic series)"
same,binding signal,PAX4 [12],"9.02 upbm affinity estimate (log intensity, higher = more binding, comparable within an allelic series)"
same,binding signal,PAX4 [13],"8.99 upbm affinity estimate (log intensity, higher = more binding, comparable within an allelic series)"
same,binding signal,MSX2 [14],"8.79 upbm affinity estimate (log intensity, higher = more binding, comparable within an allelic series)"
same,binding signal,ALX3,"7.17 upbm affinity estimate (log intensity, higher = more binding, comparable within an allelic series)"
same,binding signal,PAX4 [15],"8.93 upbm affinity estimate (log intensity, higher = more binding, comparable within an allelic series)"
same,binding signal,VAX1 [4],"6.15 upbm affinity estimate (log intensity, higher = more binding, comparable within an allelic series)"
same,binding signal,MSX2 [16],"8.87 upbm affinity estimate (log intensity, higher = more binding, comparable within an allelic series)"
same,binding signal,VAX1 [5],"6.61 upbm affinity estimate (log intensity, higher = more binding, comparable within an allelic series)"
same,binding signal,PAX4 [17],"9.04 upbm affinity estimate (log intensity, higher = more binding, comparable within an allelic series)"
ACCCGGGC,binding signal,PAX4 [9],"9.17 upbm affinity estimate (log intensity, higher = more binding, comparable within an allelic series)"
same,binding signal,PAX4 [12],"9.34 upbm affinity estimate (log intensity, higher = more binding, comparable within an allelic series)"
same,binding signal,PAX4 [13],"9.22 upbm affinity estimate (log intensity, higher = more binding, comparable within an allelic series)"
same,binding signal,PAX4 [15],"9.24 upbm affinity estimate (log intensity, higher = more binding, comparable within an allelic series)"
same,binding signal,PAX4 [17],"9.37 upbm affinity estimate (log intensity, higher = more binding, comparable within an allelic series)"
CTTCCGTC,binding signal,HESX1 [6],"6.56 upbm affinity estimate (log intensity, higher = more binding, comparable within an allelic series)"
same,binding signal,HESX1 [7],"6.55 upbm affinity estimate (log intensity, higher = more binding, comparable within an allelic series)"
CGGACCCG,binding signal,CRX [1],"8.38 upbm affinity estimate (log intensity, higher = more binding, comparable within an allelic series)"
same,binding signal,CRX [2],"8.29 upbm affinity estimate (log intensity, higher = more binding, comparable within an allelic series)"
same,binding signal,CRX [3],"8.36 upbm affinity estimate (log intensity, higher = more binding, comparable within an allelic series)"
CACGCGTG,binding signal,PRRX1,"9.36 upbm affinity estimate (log intensity, higher = more binding, comparable within an allelic series)"
CCCGGCGG,binding signal,ALX4 [8],"7.89 upbm affinity estimate (log intensity, higher = more binding, comparable within an allelic series)"
same,binding signal,ALX4 [10],"8.11 upbm affinity estimate (log intensity, higher = more binding, comparable within an allelic series)"
AATTAGCT,binding signal,ALX4 [8],"13.6 upbm affinity estimate (log intensity, higher = more binding, comparable within an allelic series)"
same,binding signal,PAX4 [9],"11.7 upbm affinity estimate (log intensity, higher = more binding, comparable within an allelic series)"
same,binding signal,PRRX1,"11.1 upbm affinity estimate (log intensity, higher = more binding, comparable within an allelic series)"
same,binding signal,ALX4 [10],"12.7 upbm affinity estimate (log intensity, higher = more binding, comparable within an allelic series)"
same,binding signal,MSX2 [11],"12.3 upbm affinity estimate (log intensity, higher = more binding, comparable within an allelic series)"
same,binding signal,PAX4 [12],"11.9 upbm affinity estimate (log intensity, higher = more binding, comparable within an allelic series)"
same,binding signal,PAX4 [13],"10.4 upbm affinity estimate (log intensity, higher = more binding, comparable within an allelic series)"
same,binding signal,MSX2 [14],"13.3 upbm affinity estimate (log intensity, higher = more binding, comparable within an allelic series)"
same,binding signal,ALX3,"12.2 upbm affinity estimate (log intensity, higher = more binding, comparable within an allelic series)"
same,binding signal,PAX4 [15],"10.9 upbm affinity estimate (log intensity, higher = more binding, comparable within an allelic series)"
same,binding signal,HESX1 [6],"8.93 upbm affinity estimate (log intensity, higher = more binding, comparable within an allelic series)"
same,binding signal,HESX1 [7],"10.4 upbm affinity estimate (log intensity, higher = more binding, comparable within an allelic series)"
same,binding signal,MSX2 [16],"12.9 upbm affinity estimate (log intensity, higher = more binding, comparable within an allelic series)"
same,binding signal,PAX4 [17],"10.9 upbm affinity estimate (log intensity, higher = more binding, comparable within an allelic series)"
ATTACGTA,binding signal,CRX [1],"10.5 upbm affinity estimate (log intensity, higher = more binding, comparable within an allelic series)"
same,binding signal,CRX [2],"10.4 upbm affinity estimate (log intensity, higher = more binding, comparable within an allelic series)"
same,binding signal,CRX [3],"10.2 upbm affinity estimate (log intensity, higher = more binding, comparable within an allelic series)"
CCGCGTCG,binding signal,HESX1 [6],"6.5 upbm affinity estimate (log intensity, higher = more binding, comparable within an allelic series)"
same,binding signal,HESX1 [7],"6.49 upbm affinity estimate (log intensity, higher = more binding, comparable within an allelic series)"
CCGGCGCG,binding signal,CRX [1],"8.33 upbm affinity estimate (log intensity, higher = more binding, comparable within an allelic series)"
same,binding signal,CRX [2],"8.4 upbm affinity estimate (log intensity, higher = more binding, comparable within an allelic series)"
same,binding signal,CRX [3],"8.36 upbm affinity estimate (log intensity, higher = more binding, comparable within an allelic series)"
CTAATTGC,binding signal,ALX4 [8],"13.6 upbm affinity estimate (log intensity, higher = more binding, comparable within an allelic series)"
same,binding signal,ALX4 [10],"12.8 upbm affinity estimate (log intensity, higher = more binding, comparable within an allelic series)"
same,binding signal,MSX2 [11],"13 upbm affinity estimate (log intensity, higher = more binding, comparable within an allelic series)"
same,binding signal,MSX2 [14],"14 upbm affinity estimate (log intensity, higher = more binding, comparable within an allelic series)"
same,binding signal,ALX3,"12.3 upbm affinity estimate (log intensity, higher = more binding, comparable within an allelic series)"
same,binding signal,HESX1 [6],"8.98 upbm affinity estimate (log intensity, higher = more binding, comparable within an allelic series)"
same,binding signal,VAX1 [4],"13 upbm affinity estimate (log intensity, higher = more binding, comparable within an allelic series)"
same,binding signal,HESX1 [7],"10.9 upbm affinity estimate (log intensity, higher = more binding, comparable within an allelic series)"
same,binding signal,MSX2 [16],"13.6 upbm affinity estimate (log intensity, higher = more binding, comparable within an allelic series)"
same,binding signal,VAX1 [5],"12.9 upbm affinity estimate (log intensity, higher = more binding, comparable within an allelic series)"
ACGGCTGG,binding signal,PAX4 [9],"9.35 upbm affinity estimate (log intensity, higher = more binding, comparable within an allelic series)"
same,binding signal,PAX4 [12],"9.48 upbm affinity estimate (log intensity, higher = more binding, comparable within an allelic series)"
same,binding signal,PAX4 [13],"9.33 upbm affinity estimate (log intensity, higher = more binding, comparable within an allelic series)"
same,binding signal,PAX4 [15],"9.33 upbm affinity estimate (log intensity, higher = more binding, comparable within an allelic series)"
same,binding signal,PAX4 [17],"9.39 upbm affinity estimate (log intensity, higher = more binding, comparable within an allelic series)"
CCAGCCAG,binding signal,HOXB9,"8.47 upbm affinity estimate (log intensity, higher = more binding, comparable within an allelic series)"
CACGGGCC,binding signal,MSX2 [11],"9.44 upbm affinity estimate (log intensity, higher = more binding, comparable within an allelic series)"
same,binding signal,MSX2 [14],"9.39 upbm affinity estimate (log intensity, higher = more binding, comparable within an allelic series)"
same,binding signal,ALX3,"7.66 upbm affinity estimate (log intensity, higher = more binding, comparable within an allelic series)"
same,binding signal,MSX2 [16],"9.46 upbm affinity estimate (log intensity, higher = more binding, comparable within an allelic series)"
CCGGTGGC,binding signal,MSX2 [11],"9.47 upbm affinity estimate (log intensity, higher = more binding, comparable within an allelic series)"
same,binding signal,MSX2 [14],"9.56 upbm affinity estimate (log intensity, higher = more binding, comparable within an allelic series)"
same,binding signal,VAX1 [4],"7.31 upbm affinity estimate (log intensity, higher = more binding, comparable within an allelic series)"
same,binding signal,MSX2 [16],"9.58 upbm affinity estimate (log intensity, higher = more binding, comparable within an allelic series)"
same,binding signal,VAX1 [5],"7.45 upbm affinity estimate (log intensity, higher = more binding, comparable within an allelic series)"
CGTGCACG,binding signal,HOXB9,"8.83 upbm affinity estimate (log intensity, higher = more binding, comparable within an allelic series)"
same,binding signal,PRRX1,"9.62 upbm affinity estimate (log intensity, higher = more binding, comparable within an allelic series)"
CTGGCCAG,binding signal,MSX2 [11],"9.71 upbm affinity estimate (log intensity, higher = more binding, comparable within an allelic series)"
same,binding signal,MSX2 [14],"9.79 upbm affinity estimate (log intensity, higher = more binding, comparable within an allelic series)"
same,binding signal,MSX2 [16],"9.83 upbm affinity estimate (log intensity, higher = more binding, comparable within an allelic series)"
GCGACGCC,binding signal,VAX1 [4],"7.12 upbm affinity estimate (log intensity, higher = more binding, comparable within an allelic series)"
same,binding signal,VAX1 [5],"7.24 upbm affinity estimate (log intensity, higher = more binding, comparable within an allelic series)"
CATGCGCC,binding signal,HOXB9,"8.7 upbm affinity estimate (log intensity, higher = more binding, comparable within an allelic series)"
CGGTCGGC,binding signal,ALX4 [8],"8.27 upbm affinity estimate (log intensity, higher = more binding, comparable within an allelic series)"
same,binding signal,ALX4 [10],"7.99 upbm affinity estimate (log intensity, higher = more binding, comparable within an allelic series)"
same,binding signal,ALX3,"7.68 upbm affinity estimate (log intensity, higher = more binding, comparable within an allelic series)"
GCTGGGCC,binding signal,PAX4 [9],"9.06 upbm affinity estimate (log intensity, higher = more binding, comparable within an allelic series)"
same,binding signal,PAX4 [12],"9.13 upbm affinity estimate (log intensity, higher = more binding, comparable within an allelic series)"
same,binding signal,PAX4 [13],"8.94 upbm affinity estimate (log intensity, higher = more binding, comparable within an allelic series)"
same,binding signal,ALX3,"7.62 upbm affinity estimate (log intensity, higher = more binding, comparable within an allelic series)"
same,binding signal,PAX4 [15],"9.03 upbm affinity estimate (log intensity, higher = more binding, comparable within an allelic series)"
same,binding signal,PAX4 [17],"9.05 upbm affinity estimate (log intensity, higher = more binding, comparable within an allelic series)"
